# Tested on: Plasmodium falciparum Sir2 (PF13_0152, Sir2A)
# Test: Plasmodium falciparum Sir2A binding compounds – biochemical, small-molecule microarray, 635 nm fluorescence, primary screen (AID 1098);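 also: score merges spot fluorescence intensity with its signal-to-noise ratio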
# Conditions: fluorescence 635 nm, higher = more signal
row,Compound,composite z-score
1,COC(=O)[C@H](C)NC(=O)CCC1CC(OC(=O)NCCc2ccc(F)cc2)CC2(CCCC(COC(=O)NCC3CCCCC3)O2)O1 (stereo partly specified),0.662
2,COc1ccc2c(c1)O[C@@H](c1cccc(C(F)(F)F)c1)[C@H](O)C2=O,0.0008
3,CCOC(=O)[C@H](Cc1ccccc1)NC(=O)CCC1CC(OC(=O)NCc2ccc3c(c2)OCO3)CC2(CCCC(COC(=O)NCCOc3ccccc3)O2)O1 (stereo partly specified),0.653
4,CC(=O)OC[C@H]1O[C@@H](ON=C(C)C)[C@H](OC(C)=O)[C@@H](OC(C)=O)[C@@H]1OC(C)=O,-0.745
5,CCOC(=O)[C@H](Cc1ccccc1)NC(=O)CCC1CC(OC(=O)NCc2ccc3c(c2)OCO3)CC2(CCCC(COC(=O)NCCc3ccc(Cl)cc3)O2)O1 (stereo partly specified),0.667
6,O=C1C=C[C@@H](O)[C@@H]2[C@@H]3C(=O)N(Cc4ccccc4)C(=O)[C@@H]3CC[C@@H]12,0.295
7,COC(=O)C1=C(C)N(Cc2ccccc2)C2=C3C(=O)OCC[C@@H]3[C@@](O)(C(=O)OC)C(=O)N2[C@@H]1c1ccccc1,0.126
8,CCCNC(=O)OC[C@H]1O[C@H](CCON=C[C@@H](NS(=O)(=O)c2ccc(C)cc2)[C@H](C)C=CCC(=O)OC)C=C[C@@H]1Oc1ccc(OC)cc1,-0.289
9,CC=CC1=C(CO)[C@H](O)[C@H]2O[C@H]2[C@@H]1O,0.134
10,COc1ccc(O[C@H]2C=C[C@@H](C#Cc3ccccc3)O[C@@H]2CO)cc1,0.544
11,COC(=O)[C@@H]1CC[C@H](C)[C@@H](c2ccc(C)cc2)N1C(=O)c1ccc(C=NOC[C@H]2O[C@H](c3ccccc3)C=C[C@@H]2Oc2ccc(OC)cc2)cc1,0.198

# Source: PubChem BioAssay
